In PubChem BioAssay (Tox21) one finds outcome data, which are given here for 40 compounds.

Inconclusive results are not listed. The source made the active and inactive calls. Calls come from the whole dose curve; as a rule, active = well fitted activation curve with a large enough effect in the signal ratio in the repeat runs (not every such curve was filed as active); inconclusive = weak or mixed curves, or effect the other way; inactive = flat fitted curve, though single readings scatter; the % refers to the signal ratio.

The assay is described as follows: qHTS assay to identify small molecule agonists of the endoplasmic reticulum stress response signaling pathway (AID 1159516). To be noted: ESRE-bla HeLa, ER stress beta-lactamase reporter, 5 h; series mostly up to 61 µM. An excerpt:
National Center for Advancing Translational Sciences [NCATS]
NIH Chemical Genomics Center [NCGC]
U.S. Environmental Protection Agency [EPA]
National Institutes of Environmental Health Sciences [NIEHS]
National Toxicology Program [NTP]
U.S. Food and Drug Administration [FDA]
Endoplasmic Reticulum (ER) plays an important role in cellular signaling, protein folding/maturation, stress response, lipid biosynthesis, calcium storage and release etc. Under stress conditions, proteins in ER misfold or unfold, and leading to the expression of ER stress responsive genes. ER stress has been associated with a variety of pathophysiological conditions such as cancer, inflammation, neurodegenerative diseases, diabetes, ischemic heart disease etc. To identify the compounds that induce ER stress response, an ER stress reporter cell line, CellSensor ESRE-bla HeLa (Life Technologies, Carlsbad, CA) containing a beta-lactamase reporter gene under control of the Endoplasmic reticulum Stress Response Element (ESRE) was used to screen Tox21 10K compound library.
Tox21 Assay Protocol Summary:
ESRE-bla HeLa cells were dispensed at 1,500 cells/6 uL of assay medium per well into black wall/clear-bottom 1536-well plates using a Multidrop Combi (ThermoFisher Scientific, Waltham, MA) dispenser. After the assay plates were incubated at 37 C and 5% CO2 for an overnight, 23 nL of compounds dissolved in DMSO, positive controls or DMSO only was transferred to the assay plate by a Pintool station (Kalypsys, San Diego, CA). The assay plates were incubated at 37 C and 5% CO2 for 5 hr. One uL of LiveBLAzer B/G FRET substrate (Life Technologies) was added using a Flying Reagent Dispenser (Aurora Discovery, San Diego, CA) and the plates were incubated at room temperature for 2 hr. Fluorescence intensity (405 nm excitation, 460 nm and 530 nm emissions) was measured using an Envision plate reader (PerkinElmer, Shelton, CT).
As for `Cn1cnc2c1c(=O)[nH]c(=O)n2C`, the compound was called inactive.

As for `Nc1cccc(N)c1`, the result was inactive.

As to `CN(C)Cc1cc(CN(C)C)c(O)c(CN(C)C)c1`, the result was inactive. With `C[C@]12C[C@H](O)[C@H]3[C@@H](CCC4=CC(=O)CC[C@@]43C)[C@@H]1CC[C@@H]2C(=O)CO` the entry was “inactive”; with `OC[C@@H](O)[C@@H](O)[C@H](O)[C@H](O)CO`, “inactive”.

`COc1ccccc1O`: the compound was called inactive.

Take `NC(N)=NC(N)=NCCc1ccccc1`: the call was inactive.

`N[C@@H](Cc1c[nH]c2ccccc12)C(=O)O`: the result was inactive. In the case of `CC(O)COc1ccccc1` (stereo not given), the outcome was inactive. With `CCCCC/C(C=O)=C\c1ccccc1` the entry was “inactive”; with `COc1cc(O)c(C(=O)c2ccccc2)cc1S(=O)(=O)O`, “inactive”.

Turning to `O=C(O)Cc1cccc2ccccc12`, the outcome was inactive. For `C1CNCCN1`, the compound was classed as inactive. Turning to `Cc1ccc(O)c(-n2nc3ccccc3n2)c1`, the compound was classed as inactive. In the case of `NC(=O)c1ccc([N+](=O)[O-])cc1Cl`, the compound was called inactive. For `COc1ccc(O)cc1`, the outcome was inactive. As for `CN/C(=C\[N+](=O)[O-])NCCSCc1ccc(CN(C)C)o1`, the entry is “inactive”; as for `COC(=O)c1ccc(C=O)cc1`, “inactive”. In the case of `CC(C)Cc1ccc(C(C)C(=O)O)cc1` (stereo not given), the outcome was inactive. With `OCCCc1ccccc1` the entry was “inactive”. With `C#C[C@]1(O)CC[C@H]2[C@@H]3CCc4cc(O)ccc4[C@H]3CC[C@@]21C` the entry was “inactive”.

Turning to `CCN(CC)CCOC(=O)c1ccc(N)cc1`, the call was inactive. With `Cc1c(N(C)CS(=O)(=O)O)c(=O)n(-c2ccccc2)n1C`, the result was inactive. Turning to `CCCCNC(=O)NS(=O)(=O)c1ccc(N)cc1`, the outcome was inactive.

With `C=CC(=O)NC(C)(C)CS(=O)(=O)O`, the call was inactive. With `CC1=NN(c2ccccc2)C(=O)C1` the entry was “inactive”. With `CC(C)=CCC/C(C)=C/CO` the entry was “inactive”. As for `COc1ccc(C(=O)c2ccccc2)c(O)c1`, the entry is “inactive”. For `CCCCOC(=O)CCCCCCCCC(=O)OCCCC`, the compound was classed as inactive. With `COCCOCCOC` the entry was “inactive”. On to `COCC(C)N` (stereo not given), for which the outcome was inactive. `CCCCCCCC(=O)OCC(O)CO` (stereo not given): the outcome was inactive.

As for `CC1=C(/C=C/C(C)=C/C=C/C(C)=C/C(=O)O)C(C)(C)CCC1`, the compound was classed as inactive.

Regarding `CC(=O)/C=C/C1=C(C)CCCC1(C)C`, the compound was called inactive.

Turning to `Cc1cnc(NC(=O)C2=C(O)c3ccccc3S(=O)(=O)N2C)s1`, the result was inactive. `Cc1c(N(C)C)c(=O)n(-c2ccccc2)n1C`: the compound was classed as inactive. With `CC(C)(C)NCC(O)c1ccc(O)c(CO)c1` (stereo not given) the entry was “inactive”; with `C[C@]12CC[C@@H]3c4ccc(O)cc4C[C@@H](CCCCCCCCCS(=O)CCCC(F)(F)C(F)(F)F)[C@H]3[C@@H]1CC[C@@H]2O` (stereo not given in full), “inactive”; with `CCCCCCCCOc1ccc(C(=O)c2ccccc2)c(O)c1`, “inactive”. With `O=c1cc[nH]c(=O)[nH]1` the entry was “inactive”.
